PME-1 inh – PME-1 (human) inhibition | recombinant PME-1, FP-Rh probe fluorescence polarization | Q9Y570 | inhibition, % at 5.9 µM | 320,000 tested, 0.53% active;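 active = inhibition above the campaign mean of all compounds plus 3 SD, cut at about 26% in these data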;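 also: competitive labeling of PME-1 active site by serine hydrolase directed probe; 0% = PME-1 with DMSO and 100% = wells lacking PME-1 enzyme; inhibitors block probe labeling so polarization falls and inhibition rises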
Target sequence (Q9Y570 whole entry, looked up): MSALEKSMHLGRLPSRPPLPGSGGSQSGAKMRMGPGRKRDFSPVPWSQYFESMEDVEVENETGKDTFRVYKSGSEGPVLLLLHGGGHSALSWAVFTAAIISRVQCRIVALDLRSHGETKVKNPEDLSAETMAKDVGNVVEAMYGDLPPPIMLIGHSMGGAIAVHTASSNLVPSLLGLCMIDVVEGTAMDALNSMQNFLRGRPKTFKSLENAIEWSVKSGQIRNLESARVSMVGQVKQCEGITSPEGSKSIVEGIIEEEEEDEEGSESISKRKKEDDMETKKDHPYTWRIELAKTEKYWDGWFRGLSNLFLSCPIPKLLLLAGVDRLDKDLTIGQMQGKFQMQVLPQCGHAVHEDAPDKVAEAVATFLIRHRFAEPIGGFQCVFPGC
PAD4 FP inh – PAD4 (human) enzyme inhibition; Q9UM07; recombinant PAD4, RCA probe fluorescence polarization; inhibition, % at 6.36 µM; 330,000 tested, 0.41% active; AID 485272;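 active = percent inhibition above a cutoff equal to the mean of all tested compounds plus 3 SD, cut at about 15% in these data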;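 also: 0% = PAD4 with RCA probe and DMSO and 100% = probe without PAD4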
GSTO1 counter – counter-screen for RBBP9 inhibitors: inhibitors of human GSTO1 | recombinant GSTO1, activity-based probe fluorescence polarization | inhibition, % at 5.96 µM | 300,000 tested, 1.1% active | AID 1974;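 active = inhibition above the campaign mean inhibition plus 3 SD, cut at about 35% in these data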;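 also: 0% = GSTO1-1 with DMSO and 100% = wells lacking GSTO1-1 enzyme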
Fam108B inh – counter-screen for RBBP9 inhibitors: inhibitors of mouse Fam108B | 300,000 tested, 0.33% active | recombinant Fam108B, FP-Rh probe fluorescence polarization | AID 1947 | inhibition, % at 9.51 µM;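 active = inhibition above the screen mean inhibition plus 3 SD, computed separately per campaign, cut at about 18% in these data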;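 also: inhibitors lower polarization as less probe binds the enzyme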
LYPLA1 inh – LYPLA1 (human) inhibition in PME1 counter-screen; 320,000 tested, 0.16% active; recombinant LYPLA1, FP-Rh probe fluorescence polarization; AID 2174; inhibition, % at 5.9 µM;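 active = inhibition above the mean of all tested compounds plus 3 SD, set per campaign, cut at about 14% in these data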;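 also: inhibitors block serine hydrolase probe labeling of LYPLA1 so polarization falls; 0% = enzyme with DMSO and 100% = wells lacking LYPLA1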
Target sequence (O75608 whole entry, looked up): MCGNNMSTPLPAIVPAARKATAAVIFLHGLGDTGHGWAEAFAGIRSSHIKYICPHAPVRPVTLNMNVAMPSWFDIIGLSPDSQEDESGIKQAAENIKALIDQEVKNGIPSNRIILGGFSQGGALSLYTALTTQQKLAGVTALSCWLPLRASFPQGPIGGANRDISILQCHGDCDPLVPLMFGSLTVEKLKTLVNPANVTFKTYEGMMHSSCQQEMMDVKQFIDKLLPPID
LYPLA2 counter – counter-screen for PME1 inhibitors: inhibitors of human LYPLA2; inhibition, % at 5.9 µM; 320,000 tested, 0.38% active; recombinant LYPLA2, FP-Rh probe fluorescence polarization;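 active = inhibition above the screen-wide mean plus 3 SD, limit set per campaign, cut at about 26% in these data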;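 also: 0% = LYPLA2 with DMSO and 100% = wells lacking LYPLA2 enzyme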
GSTO1 inh conf – confirmation of human GSTO1 inhibitors; shares compounds with GSTO1 counter; recombinant GSTO1, probe fluorescence polarization; inhibition, % at 5.96 µM; 2,400 tested, 54% active; AID 2176;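 active = inhibition above the primary screen's cutoff, its mean inhibition plus 3 SD, cut at about 35% in these data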;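 also: loss of polarization as inhibitors block binding of rhodamine sulfonate ester activity probe; 0% = GSTO1 with DMSO and 100% = wells lacking GSTO1 enzyme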
GSTO1 ABPP inh – inhibitors of recombinant human GSTO1 | inhibition, % at 1 µM | 130 tested, 30% active | shares compounds with GSTO1 counter | gel ABPP SE-Rh probe fluorescence;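 active = inhibition of the enzyme GSTO1 above about 75%, limit read from the data; inactive = inhibition below that limit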
Active calls of the source: *. Sampled rows, rich in hits. Any-hit rate of the full collection: about 1.7%.

Screening COc1ccc(NS(=O)(=O)c2ccc3c(c2)oc(=O)n3C)cc1Cl returned PME-1 inh 1.1, PAD4 FP inh 0.2, GSTO1 counter 51.3*, Fam108B inh -3.9, LYPLA1 inh -1.4, LYPLA2 counter -1.6 and GSTO1 inh conf 57.4*.
Screening CCCc1ccc(C(=O)N2CCN(c3ccccc3OCC)CC2)cc1 returned PME-1 inh 5.6, PAD4 FP inh 2.0, GSTO1 counter 45.8*, Fam108B inh -3.0, LYPLA1 inh 1.9, LYPLA2 counter 7.4 and GSTO1 inh conf 2.5.
`O=C(c1cccs1)[C@@H]1[C@@H]2C(=O)N(Cc3ccc4c(c3)OCO4)C(=O)[C@@H]2C2c3ccccc3C=CN21` (some centres undefined) gave PME-1 inh 0.2, PAD4 FP inh 0.8, GSTO1 counter 37.5*, Fam108B inh -6.3, LYPLA1 inh -0.8, LYPLA2 counter -7.9 and GSTO1 inh conf 7.6.
For O=S(=O)(c1ccc2ccccc2c1)n1cccn1 the results were PME-1 inh 1.3, PAD4 FP inh 5.4, GSTO1 counter 2.9, Fam108B inh 8.7, LYPLA1 inh 2.9 and LYPLA2 counter 4.0.
CCN(CC)c1ccc2c(C)c(Cl)c(=O)oc2c1 was read as PME-1 inh 6.7, PAD4 FP inh -1.6, GSTO1 counter 5.0, Fam108B inh 2.1, LYPLA1 inh 2.7 and LYPLA2 counter 0.2.
For O=C(CCl)N(c1ccccc1)C1CCS(=O)(=O)C1 (centres undefined) the results were PME-1 inh -5.6, PAD4 FP inh 0.2, GSTO1 counter 79.2*, Fam108B inh -1.9, LYPLA1 inh 3.7, LYPLA2 counter 5.0, GSTO1 inh conf 85.1* and GSTO1 ABPP inh 46.0.
`COC(=O)C(C(C)=O)C1=C/C(=N\S(=O)(=O)c2ccc(C)cc2)c2ccccc2C1=O` (centres undefined) gave PME-1 inh -0.6, PAD4 FP inh -7.3, GSTO1 counter 49.0*, Fam108B inh -8.1, LYPLA1 inh -1.3, LYPLA2 counter 0.1 and GSTO1 inh conf 9.5.
`CCOc1ccccc1N1CCN(C(=O)c2cc[n+]([O-])cc2)CC1` gave PME-1 inh 0.9, PAD4 FP inh 3.4, GSTO1 counter 6.2, Fam108B inh 1.4, LYPLA1 inh 1.7 and LYPLA2 counter -0.7.
For COc1ccc(S(=O)(=O)N(C(=O)c2ccco2)c2cc3sc(=O)oc3c3ccccc23)cc1 the results were PME-1 inh 11.7, PAD4 FP inh 9.0, GSTO1 counter 63.8*, Fam108B inh 6.5, LYPLA1 inh 1.1, LYPLA2 counter 5.9 and GSTO1 inh conf 18.7.
`c1ccc2[nH]c(CCCc3nc4ccccc4[nH]3)nc2c1` gave PME-1 inh 1.4, PAD4 FP inh 0.3, GSTO1 counter 8.2, Fam108B inh 4.2, LYPLA1 inh -0.3 and LYPLA2 counter -0.8.
`CN1CCN(C(=S)c2ccc(OCC(=O)Nc3cccc(C(F)(F)F)c3)cc2)CC1` gave PME-1 inh -5.3, PAD4 FP inh -0.7, GSTO1 counter -6.1, Fam108B inh -1.7, LYPLA1 inh -4.2 and LYPLA2 counter 5.8.
Screening Cc1cccc(NC(=O)C2CCN(C(=O)c3ccccc3C)CC2)n1 returned PME-1 inh 4.2, PAD4 FP inh 2.5, LYPLA1 inh 2.9 and LYPLA2 counter 4.5.
Screening CC1(C)CC(=O)C(C=NCC2CCN(C(=S)Nc3cccc(Cl)c3)CC2)=C(O)C1 returned PME-1 inh -3.3, PAD4 FP inh -7.1, GSTO1 counter 3.0, Fam108B inh -1.9, LYPLA1 inh -0.4 and LYPLA2 counter 12.0.
`CC(C)n1c(O)c(N=NC(=O)CNC(=O)Cc2ccc(Cl)cc2)c2ccccc21` gave PME-1 inh -1.0, PAD4 FP inh 3.2, GSTO1 counter 4.2, Fam108B inh 1.5, LYPLA1 inh 1.9 and LYPLA2 counter 5.2.
Cn1c(SCC(=O)Nc2ccc(C(=O)O)cc2)nc2scc(-c3ccccc3Cl)c2c1=O was read as PAD4 FP inh 5.2.
`CCc1nnc(NC(=O)COC(=O)c2cc(OC)cc(OC)c2)s1` gave PAD4 FP inh 1.8.
`CCOc1cccc(NC(=O)/C(C#N)=C\c2cn(CC(=O)O)c3ccccc23)c1` gave PME-1 inh -8.0, PAD4 FP inh -11.8, GSTO1 counter -9.4, Fam108B inh -4.1, LYPLA1 inh -1.7 and LYPLA2 counter -1.6.
For O=C(NN=C1CCCC1)c1ccccc1OCCOc1ccccc1 the results were PME-1 inh 1.8, PAD4 FP inh 1.9, GSTO1 counter -3.7, Fam108B inh -1.2, LYPLA1 inh 3.2 and LYPLA2 counter 0.7.
For CCc1cc2cccc(C)c2nc1SCC(=O)NNC(=O)c1ccco1 the results were PME-1 inh 1.5, PAD4 FP inh -2.2, GSTO1 counter 4.4, Fam108B inh -3.5, LYPLA1 inh -5.0 and LYPLA2 counter 1.1.
O=c1c2c([N+](=O)[O-])cc([N+](=O)[O-])cc2sn1-c1ccc(Br)cc1 was read as PME-1 inh 6.0, PAD4 FP inh -9.7, GSTO1 counter 37.7*, Fam108B inh 6.0, LYPLA1 inh -1.8, LYPLA2 counter 8.6 and GSTO1 inh conf 32.5.
`O=C1c2cccnc2C(=O)N1Cc1ccc(S(=O)(=O)NCc2ccco2)s1` gave PME-1 inh -2.3, PAD4 FP inh 1.2, GSTO1 counter 7.3, Fam108B inh -2.1, LYPLA1 inh -4.0 and LYPLA2 counter 3.7.
`Cc1ccc(S(=O)(=O)C(C#N)c2nc3ccccc3nc2N2CCCC2)cc1` (centres undefined) gave PME-1 inh 21.8, PAD4 FP inh -11.1, GSTO1 counter 51.0*, Fam108B inh 13.4, LYPLA1 inh 1.5, LYPLA2 counter 11.9 and GSTO1 inh conf 12.9.
For COc1ccc2cc(/C=N/NC(=O)CN(c3ccccc3C)S(=O)(=O)c3ccccc3)c(Cl)nc2c1 the results were PME-1 inh -2.1, PAD4 FP inh 0.9, GSTO1 counter 2.0, Fam108B inh -0.6, LYPLA1 inh -1.9 and LYPLA2 counter -5.3.
For CC(C)c1cc2c(c(O)c1O)[C@@]13CCCC(C)(C)C1CC2OC3=O (some centres undefined) the results were PME-1 inh -3.6, PAD4 FP inh 4.3, GSTO1 counter 40.6*, Fam108B inh -2.2, LYPLA1 inh -5.1, LYPLA2 counter 2.3 and GSTO1 inh conf 8.1.
For O=C(O)c1ccc(N=N/C(=N\Nc2ccc(C(=O)O)cc2)c2ccccc2)cc1 the results were PME-1 inh 1.4, PAD4 FP inh 1.2, GSTO1 counter 39.3*, Fam108B inh 5.9, LYPLA1 inh 5.1, LYPLA2 counter 8.0 and GSTO1 inh conf 67.4*.
